Results published in paper PMC7819943, “Rice protein-binding microarrays: a tool to detect cis-acting elements near promoter regions in rice”.
Over roughly 35,000 sequences, “fluorescence intensity (a.u.)” has its median near 10,000; the highest 2% begin near 52,000. This excerpt belongs to a sample that is enriched for the highest values.

Biological target: T1, OsWOX13 (Oryza sativa, UniProt Q5QMM3 1-267)
T1 sequence: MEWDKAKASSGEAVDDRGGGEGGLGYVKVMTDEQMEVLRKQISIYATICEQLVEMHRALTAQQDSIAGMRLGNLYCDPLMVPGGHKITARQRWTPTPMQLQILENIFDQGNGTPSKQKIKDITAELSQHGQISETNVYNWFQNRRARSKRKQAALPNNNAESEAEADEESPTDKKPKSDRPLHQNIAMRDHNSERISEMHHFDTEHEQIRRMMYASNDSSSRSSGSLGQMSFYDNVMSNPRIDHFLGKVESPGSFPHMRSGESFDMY
Experiment: protein-binding microarray (RPBM); PBS, 2% BSA, 51.3 ng/ul salmon testes DNA, 50 uM zinc acetate, 200 nM TF, 25 C, 1 h; high values mean tight binding
Conditions: protein: recombinant; tags: N-terminal polyhistidine and DsRed monomer fusion (pET32a); label: CyDye5-dUTP incorporated in the synthesized complementary strand; 3' TTTTT single-stranded linker to array surface; dsDNA, one strand shown
Method in brief: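 Per-feature fluorescence intensity (arbitrary units), read on an Axon 4000B scanner, is the binding signal. Transcription factors carrying an N-terminal polyhistidine tag and DsRed fusion were expressed in E. coli BL21-CodonPlus and purified on Ni–NTA. A custom Agilent array, made double-stranded by primer extension with Cy5-dUTP and blocked with 2% BSA, was incubated with 200 nM protein in PBS, 2% BSA, salmon testes DNA and 50 µM zinc acetate at 25 °C for 1 h and then washed.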

Sequence | binding signal
TATTTTGCTTAAATGGCTGATTAGTCAAAGCATTTGGCCACGGAGTCACCTAGTGCAG | 4720 fluorescence intensity (a.u.)
TTATTTGTGGCTTGAAGATTGACAGCTTTTGTTGATTGCTCGGAGTCACCTAGTGCAG | 9340 fluorescence intensity (a.u.)
CTTGACAGGCACCGTGATACTTGGGTTCTTGATATAACTGCGGAGTCACCTAGTGCAG | 34400 fluorescence intensity (a.u.)
GAATTAAATGATGTGTGAATAATGGATGGCTAGGATGCAACGGAGTCACCTAGTGCAG | 9780 fluorescence intensity (a.u.)
CTGACTGGCTCTGATTAATTAATTGATGATCGATCGAGCGCGGAGTCACCTAGTGCAG | 49800 fluorescence intensity (a.u.)
GAGATATAATTGATTAGAGTTACTTTCAATCTTTTCCGTGCGGAGTCACCTAGTGCAG | 62000 fluorescence intensity (a.u.)
TAATATTTAAATTAAACCTATAATCAAGCAGATGATTTATCGGAGTCACCTAGTGCAG | 8840 fluorescence intensity (a.u.)
GTGCTCTTGATTGGCACATGAGCCTTGGCGGCGGTGACCTCGGAGTCACCTAGTGCAG | 35600 fluorescence intensity (a.u.)
TAAGTTTTAATTGAAATTTTGTTCACAAATACTCCAAATCCGGAGTCACCTAGTGCAG | 11900 fluorescence intensity (a.u.)
TCTAAATTAATCTTTAGTTCTTGACCGCAAAATATGAAGCCGGAGTCACCTAGTGCAG | 14800 fluorescence intensity (a.u.)
ATTTTGGTTGATTTGTAAACAGAGGGATTAATTTGTGCATCGGAGTCACCTAGTGCAG | 15400 fluorescence intensity (a.u.)
CTTAACTGTAACACTATTGCGTTGATTACTTCTACTTATTCGGAGTCACCTAGTGCAG | 15200 fluorescence intensity (a.u.)
TGATAGATGGAAAATAAATTGGTAAAATTAGTAGATGGGACGGAGTCACCTAGTGCAG | 39700 fluorescence intensity (a.u.)
ATGATTTGCATGATTGCTTGCTTGCTTGCTGCTATGGCCACGGAGTCACCTAGTGCAG | 62700 fluorescence intensity (a.u.)
GGGACAATCAGGGATTGTATGGTTTGAAGCTGATTTTGGCCGGAGTCACCTAGTGCAG | 3320 fluorescence intensity (a.u.)
ATGTGATTGATTCTGCTGGTGGATTCTCTCTTCGGTTTGCCGGAGTCACCTAGTGCAG | 62800 fluorescence intensity (a.u.)
TGTTTGATTATGTTCAATCATTGCAAATCATGTCATCTGTCGGAGTCACCTAGTGCAG | 45900 fluorescence intensity (a.u.)
GATAACTGGATTCATCTGTCTCCTCAACGTGTGGTCTGTACGGAGTCACCTAGTGCAG | 19900 fluorescence intensity (a.u.)
GAAATTAAACTAATATTTCGGCCCATCAAGGGCTCGCTTGCGGAGTCACCTAGTGCAG | 8580 fluorescence intensity (a.u.)
ACCCAGGCTTTGATTGCGATGATAAACCGAGCTCGCAGCACGGAGTCACCTAGTGCAG | 13800 fluorescence intensity (a.u.)
AATGATTGAAGGATATCCATTTGAATGATGGTATGCTTTACGGAGTCACCTAGTGCAG | 43000 fluorescence intensity (a.u.)

Sequence | binding signal
CTAGATTGAGAGCATCTGATTCAATAATTAGACTTTCAATCGGAGTCACCTAGTGCAG | 45100 fluorescence intensity (a.u.)
GCCCACTCATAATTTCTCCCTTGATTTGTAAAGAAATAAGCGGAGTCACCTAGTGCAG | 16000 fluorescence intensity (a.u.)
AGAGTTGTAATTAACCTTTTCAGGTTGTATTGACTGCAAGCGGAGTCACCTAGTGCAG | 3760 fluorescence intensity (a.u.)
AAACTAACCAGGATCTGGTAATTGGAACGATCCCCATTCCCGGAGTCACCTAGTGCAG | 4390 fluorescence intensity (a.u.)
GTCTTAATTGAATGCATCAATTATACTTTTGCAGGAGTTTCGGAGTCACCTAGTGCAG | 64900 fluorescence intensity (a.u.)
AATAATTTGCCAATACCAACATTTTACTATAAATACTTATCGGAGTCACCTAGTGCAG | 5410 fluorescence intensity (a.u.)
CGCCCACTGAATTAATCAATCAGTAAAGCTGCCACCGTGCCGGAGTCACCTAGTGCAG | 39100 fluorescence intensity (a.u.)
AGCAAAATTGATTGCTAATCTTCGGTGTCCAGCAGAGCCCCGGAGTCACCTAGTGCAG | 64900 fluorescence intensity (a.u.)
TAATCGTATTAATTGATCAACAGGCTAGGCCAGCCAAACACGGAGTCACCTAGTGCAG | 13200 fluorescence intensity (a.u.)
GCGTAATAGTAATAATTGATTAATGGTGACACGAGAAGGACGGAGTCACCTAGTGCAG | 46600 fluorescence intensity (a.u.)
AAAACAAATTTTATTATAAATATACGTTTAACTAACTTAGCGGAGTCACCTAGTGCAG | 6070 fluorescence intensity (a.u.)
TTAATTCTATCTAGTAGTAGAGTTAGTTATTTATATATTACGGAGTCACCTAGTGCAG | 5310 fluorescence intensity (a.u.)
AATTGATTGGACTCCACCAACATTAAAATAGTTGTTGATGCGGAGTCACCTAGTGCAG | 56400 fluorescence intensity (a.u.)
ACTATTAATGTGAACTGATATGATACATTTTAGAGCTAGCCGGAGTCACCTAGTGCAG | 6440 fluorescence intensity (a.u.)
CATCATCTCTAATTTTAATCAAAATATAAACTTTGCAGTGCGGAGTCACCTAGTGCAG | 9140 fluorescence intensity (a.u.)
AGAATATGATTTTAAAATTAATTTTAGGGGAGGGTTTTACCGGAGTCACCTAGTGCAG | 26000 fluorescence intensity (a.u.)
CCCCATCGTCACTTATAATTTATGAATAAAACTTTTAGATCGGAGTCACCTAGTGCAG | 4840 fluorescence intensity (a.u.)
AAGAATTGATAGATGAAACGTGATTAGATACTAACTATACCGGAGTCACCTAGTGCAG | 41200 fluorescence intensity (a.u.)
ATGATGATTGGTTGGTTACGGGCATGTTCAGATTGTAGCCCGGAGTCACCTAGTGCAG | 54900 fluorescence intensity (a.u.)
GGCAAATTGTCAAGGTTAACCGTAAATCTACAGTGCCAATCGGAGTCACCTAGTGCAG | 15500 fluorescence intensity (a.u.)
GAAAATTAGTAGAGAACTAATTAGGGATAAAGTCATTATTCGGAGTCACCTAGTGCAG | 13000 fluorescence intensity (a.u.)
